# Laboratory results: PubChem BioAssay AID449762 (Southern Research Specialized Biocontainment Screening …, 2010)
# Out of some 330,000 compounds screened, about 1,900 (0.58%) were called active. Roughly 4% stayed inconclusive and do not appear here. These entries were drawn from the full list. Results with a measured potency or affinity are listed apart. A number with no mark means an inactive call. Rule as the data show it: inconclusive = inhibition above about 70% without an active follow-up result; inactive = below that.
# Assay: M. tuberculosis growth inhibition, HTS (AID 449762);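 also: bacterial growth assessed after seven days of incubation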
# Conditions: M. tuberculosis H37Rv growth inhibition, 7H9 media; at 25 µM; active compounds read high
row,Compound,inhibition
1,CCC(COC(=O)Nc1ccccc1)NC(=O)OC(C)C (stereo not given),-6.07%
2,COc1cccc(Cn2cnc3c(NS(=O)(=O)c4cc(Cl)ccc4Cl)c(C)c(C)cc32)c1,0.44%
3,Oc1ccc(Nc2nc(-c3ccc(O)cc3)cs2)cc1,4.52%
4,NS(=O)(=O)c1ccc(Nc2nc(-c3ccc4ccccc4c3)cs2)cc1,1.78%
5,CSc1ccccc1NC(=O)Cn1nnc(-c2ccc(S(C)(=O)=O)cc2)n1,-2.14%
6,NC(=O)C1CCN(Cc2nc(-c3ccccc3)no2)CC1,-14.2%
7,O=c1c2ccccc2cnn1Cc1n[nH]c(=S)n1-c1ccc(F)cc1,4.78%
8,CCOC(=O)N/N=C\c1ccc([N+](=O)[O-])o1,-1.58%
9,CCOC(=O)N/N=C(\C)c1ccc(C)o1,-1.85%
10,CC(C)NC(=O)N(O)C1N(Cc2ccc3c(c2)OCO3)C(=S)SC1(C)C (stereo not given),3.94%
11,CCCc1cc(C(=O)OC)c(NC(=O)CCCC(=O)O)s1,0.02%
12,Cc1nn(CC(=O)NCCCc2ccccc2)c(=O)c2cc3occc3n12,3.16%
13,COc1cccc(NC(=O)CN(C)C(=O)CNC(=O)c2ccc(Oc3ccccc3)cc2)c1,7.98%
14,Cc1c(Cl)cccc1NC(=S)N1CCN(C(=O)c2ccco2)CC1,-0.43%
15,Cc1ccc(N2C(=O)C(CN(C)C)C2c2ccccc2)cc1 (stereo not given),-6.05%
16,COc1ccc(N2C(=O)C(F)(F)C2c2ccc(C)cc2)cc1OC (stereo not given),60.7%
17,CC1=NN(C(=O)c2c(Br)c(C)nn2C)C(O)(C(F)(F)F)C1 (stereo not given),0.52%
18,C#CCSc1nc2ccccc2n1C(=O)c1ccc(S(=O)(=O)N2CCCCC2)cc1,-2.86%
19,COC(=O)C1=C(c2ccc(S(C)(=O)=O)cc2)C[C@@H]2CC[C@H]1N2C(=O)N1CCCCC1,3.7%
20,Cc1c(Cl)cccc1NC(=O)NCc1ccccn1,-11.4%
21,Cc1c(C(=O)NCc2ccccn2)oc2c(Cl)cccc12,-3.71%
22,CCC1CCCCN1CCCNC(=O)Cn1nc(C)n2nc(-c3ccccc3)cc2c1=O (stereo not given),1.58%
23,CCSc1nnc(CCNS(=O)(=O)c2ccc(C(C)=O)cc2)n1C,0.26%
24,S=C(Nc1cc(Cl)cc(Cl)c1)N1CCCC1,0.04%

row,Compound,inhibition
1,Cc1cc2c(ncn2Cc2ccccc2)c(N)c1C,2.7%
2,CCCn1cnc2c(N)c(C)c(C)cc21,-11.4%
3,O=C(NNC(=O)C1CCN(c2ncccn2)CC1)c1ccc(F)cc1,0.94%
4,CC(=O)OC1N=C(c2ccccc2Cl)c2cc(Br)ccc2N(C)C1=O (stereo not given),-6.48%
5,N#C/C(=C/c1ccc(Br)s1)C(=O)NCCc1c[nH]c2ccccc12,3.76%
6,N#C/C(=C/c1ccc(N2CCCCC2)o1)C(=O)NCCc1c[nH]c2ccccc12,-3.85%
7,CCN1CCc2nc(NC(=O)Cc3ccc4c(c3)OCCO4)sc2C1,-17.6%
8,CC(C)NC(=O)CCCN1C(=O)c2ccccc2Sc2ncccc21,1.48%
9,O=C(O)c1cc(-c2ccncc2)nc2ccc(S(=O)(=O)N3CCOCC3)cc12,3.61%
10,O=C(Nc1ccc(N2CCCC2)c(Cl)c1)c1cccs1,7.74%
11,O=C(NC(=S)Nc1ccc(N2CCOCC2)c(Cl)c1)c1cccs1,3.13%
12,COc1ccc2c(c1)C(=O)N1[C@H]3c4cc(OC)ccc4OC[C@@H]3[C@H](c3ccccc3)[C@]1(C)C(=O)N2,1.44%
13,COc1ccc2c(c1)[C@H]1[C@H](CO2)[C@H](c2ccccc2)[C@]2(C)C(=O)Nc3ccc(C)cc3C(=O)N12,1.01%
14,O=c1c2cccc3c2c(nn1-c1ccccc1)-c1ccccc1-3,-2.02%
15,COc1cccc(NC(=O)CN(C)C(=O)c2c(C)nn(CC(C)C)c2Cl)c1,-7.79%
16,O=C(COc1ccc(Cl)cc1)OCc1csc(Nc2ccccc2)n1,4.58%
17,O=C(COc1ccccc1)OCc1csc(Nc2ccccc2)n1,11.3%
18,CC1CCCC(NC(=O)COC(=O)c2ccc(Br)o2)C1C (stereo not given),10.4%
19,COCCN(C(=O)c1cc(-c2ccncc2)nc2ccccc12)c1c(N)n(CC(C)C)c(=O)[nH]c1=O,-4.69%
20,C=C(C)C1Cc2c(C)nn(-c3cccc4ccccc34)c2C1 (stereo not given),40.9%
21,C=C(C)C1Cc2c(C)nn(-c3ccccc3)c2C1 (stereo not given),5.29%
22,CC(c1ccccc1)N1C(=O)C2C3C=CC(C4CC34)C2C1=O (stereo not given),0.61%
23,Cc1cc(C2=NNC(=NC3CC3)SC2)c(C)n1Cc1ccco1,63.5%
24,CCN=C1NN=C(c2cc(C)n(Cc3ccco3)c2C)CS1,-1.01%

row,Compound,inhibition
1,CCCCn1c(CN2CCN(c3cccc(Cl)c3)CC2)nc2c1c(=O)[nH]c(=O)n2C,62.7%
2,CC1CCCN(C2(O)C(=O)Nc3ccc(Br)cc32)C1 (stereo not given),5.15%
3,COCCN(C(=O)COC(=O)c1cc2ccccc2cc1OC)c1c(N)n(Cc2ccccc2)c(=O)[nH]c1=O,-2.06%
4,COc1ccccc1OCC(=O)Nc1ccc(C(N)=O)cc1,-3.41%
5,CC(=Nc1cccc(O)c1)c1sc2ccccc2c1O,11.9%
6,CCCn1nc(C(=O)Nc2ccc(S(=O)(=O)Nc3nccs3)cc2)c2ccccc2c1=O,8.73%
7,O=C(Nc1ccccc1F)Nc1ccccc1Br,4.25%
8,CCOc1ccc(Br)cc1/C(C)=N\NC1=NCCN1,-0.3%
9,COc1ccc(Br)cc1/C(C)=N/NC1=NCCN1,1.92%
10,CC(C)OCCCN1CC(=O)N2C(c3cccc([N+](=O)[O-])c3)c3[nH]c4ccccc4c3C[C@H]2C1=O (stereo not given in full),19.4%
11,CCCc1cc(-c2nc(N)ncc2-c2csc(C)n2)c(O)cc1OC,-5.66%
12,CCc1cc(-c2nc(N)ncc2-c2ccc(Br)cc2)c(O)cc1OC,14.9%
13,CC(C)C(=O)Nc1nc2ccc(S(C)(=O)=O)cc2s1,4.62%
14,O=C(O)c1ccc(-n2c(-c3ccccc3)n[nH]c2=S)cc1,-4.35%
15,Cc1ccccc1CN1CCN(Cc2ccccc2)CC1,-6.4%
16,CCN1CCN(Cc2ccccc2C)CC1,-5.92%
17,CCOC(=O)Cc1csc(SCc2nc3ccccc3c(=O)[nH]2)n1,-2.6%
18,CSC(=S)N/N=C/c1ccc(N(C)C)cc1,3.05%
19,CSC(=S)N/N=C/c1ccc(Br)cc1,57.5%
20,COc1ccccc1N(O)C1CC(=O)N(c2ccc(F)cc2)C1=O (stereo not given),10.9%
21,COc1ccccc1N1C(=O)CC(N(O)c2ccccc2)C1=O (stereo not given),7.06%
22,S=C(N/N=C/c1ccc(Cl)cc1)N1CCOCC1,10.7%
23,Cc1ccc(/C=N/NC(=S)N2CCOCC2)cc1,-4.55%
24,N#Cc1c(N)nc(Sc2ccc(Cl)cc2)c(C#N)c1-c1ccccc1Cl,7.13%

row,Compound,inhibition
1,O=C(O)CCCNS(=O)(=O)Cc1ccccc1,2.38%
2,COc1cc(OC)nc(Oc2ccccc2C(=O)Oc2ccccc2Cl)n1,3.91%
3,COc1cc(OC)nc(Oc2ccccc2C(=O)Oc2ccc(C)cc2)n1,-5.69%
4,O=C(NCc1ccccc1)N1CCC(CO)(Cc2cccc(F)c2)CC1,1.55%
5,CC(=O)c1sc(NC(=O)c2c(F)cccc2F)nc1-c1ccccc1,3.31%
6,CCCCCOc1ccc(NS(C)(=O)=O)cc1,-0.68%
7,CCCOc1ccc(NC2=CC(=O)CC(C)(C)C2)cc1,0.84%
8,COc1ccccc1NS(=O)(=O)c1ccc(O)c(C(=O)OCc2cccc([N+](=O)[O-])c2)c1,-3.81%
9,O=C(NCC1CCCO1)C(c1cccs1)N(Cc1ccccc1)C(=O)c1ccc(-c2ccccc2)[nH]1 (stereo not given),14.9%
10,O=C(NCC1CCCO1)C(c1cccs1)N(Cc1cccs1)C(=O)c1ccc(-c2ccccc2)[nH]1 (stereo not given),0.19%
11,COc1cc(NC(=S)NCCCO)c(OC)cc1Cl,-4.61%
12,CC(=O)c1ccc(C(=O)N2CCCC(CCC(=O)N(C)CCc3ccccn3)C2)s1 (stereo not given),-4.61%
13,OCC1(Cc2cccc(C(F)(F)F)c2)CCN(Cc2cc(F)cc(F)c2)CC1,14%
14,Cc1c(CN2CCC(CO)(Cc3ccccc3)CC2)c2ccccc2n1C,-7.19%
15,O=C(CN(C(=O)CCC(=O)Nc1nccs1)c1ccc(F)cc1)NCc1ccccc1,-3.51%
16,CCOC(=O)Cn1cc(-c2ccccc2)nn1,-3.68%
17,O=c1cc(O)c2sc3nc(-c4ccccc4)cc(C(F)(F)F)c3c2[nH]1,5.22%
18,Cc1cc(C(F)(F)F)c2c(n1)sc1c(O)cc(=O)[nH]c12,-2.51%
19,COc1cc(/C=C2\SC(=S)N(N3CCOCC3)C2=O)cc(OC)c1OC,3.16%
20,Cc1ccc(C(C)C)c(OCC(=O)NS(=O)(=O)c2ccc(Cl)cc2)c1,-3.31%
21,Cc1ccc(C(=O)N2CCN3C(=O)c4ccccc4C23c2ccc(Cl)cc2)cc1 (stereo not given),13.6%
22,O=C(c1ccccc1)N1CCN2C(=O)c3ccccc3C12c1ccc(Cl)cc1 (stereo not given),4.61%
23,COc1cccc(NC(=O)Nc2ccc(Br)cn2)c1,4.97%
